Many of the other results were omitted from the sample, so hits are more common in it than they were.
Shiga toxin inh: blocks Shiga toxin action in Vero cells | Vero cells, Shiga toxin protein synthesis inhibition reporter | inhibition, % at 38.7 µM | 290,000 compounds, 9.2% hits | AID 2315; in the data active = inhibition mostly above about 28%, no sharp cut-off; inactive = mostly below about 43%
CHX counter: counter-screen for Shiga toxin inhibitors: cycloheximide protein synthesis inhibition; 300,000 compounds, 12% hits; AID 2314; max response, %; cell reporter, cycloheximide protein synthesis inhibition counterscreen; in the data active = max response mostly above about 13%, no sharp cut-off; inactive = mostly below about 14%; also: read at 38.3 µM for the half of the compounds with a filed dose
Lassa entry inh: Lassa virus entry inhibition; Lassa virus pseudotype entry inhibition, cell reporter; Potency, µM (top dose mostly 37.9 µM), most hits filed as inhibitors; 300,000 compounds, 1.2% hits; AID 540256; calls by dose curve; tested in HEK293 cells; also: nearly all actives have a fitted effect of over 50% in size
VACV mCherry inh: inhibitors of vaccinia virus infection (mCherry reporter signal) | Potency, µM (titrated, usually from 36.5 µM), hits mostly inhibitors | AID 720579 | 310,000 compounds, 0.63% hits | Vaccinia virus mCherry reporter infection, fluorescence; calls by dose curve; tested in A549 cells; also: nearly all actives have a fitted effect of over 35% in size
MARV entry inh: Marburg virus entry inhibition; 300,000 compounds, 1.8% hits; Potency, µM (titrated, usually from 37.8 µM), usual class: inhibitors; Marburg virus pseudotyped entry inhibition, cell reporter; calls by dose curve; tested in HEK293 cells
Vaccinia Venus: vaccinia inhibition (Venus reporter); Vaccinia virus Venus reporter expression, fluorescence; Potency, µM (highest dose often 36.5 µM), usual class: inhibitors; AID 720580; 330,000 compounds, 0.46% hits; calls by dose curve; tested in A549 cells; also: nearly all actives have a fitted effect of over 30% in size
Hits are given with their value; . = inactive; ? = inconclusive; / = no result shown; [ ] = dose if it differs, or a comment.

SMILES | Shiga toxin inh | CHX counter | Lassa entry inh | VACV mCherry inh | MARV entry inh | Vaccinia Venus
O=C(Nn1cnnc1)c1ccc(OC(F)(F)C(F)C(F)(F)F)cc1 (centres undefined) | . | . | ? | . | . | .
Cc1cccc(OCCCC(=O)NC(C)C)c1 | . | . | . | / | . | 11.2µM
Cc1ccc(-c2nc(Cn3c(SCc4ccc(F)cc4)nc4cccnc43)c(C)o2)cc1 | / | / | . | . | / | ?
COc1ccccc1-n1c(N)c(C(=O)NC[C@H]2CCCO2)c2nc3ccccc3nc21 | / | / | / | / | . | /
CC(C)Cn1c(-c2cccs2)nc2ccccc21 | . | . | . | / | . | /
Cc1nc(NC(=S)NC(=O)c2ccccc2)sc1C(=O)N(C)C | . | 22 | ? | . | . | .
Cc1ccc2c(c1)sc1nc(=O)n(-c3ccccc3)c(=O)n12 | 93.0 | 44.6 | . | . | ? | .
O=C(N/N=C/c1ccncc1)c1cccs1 | 91 | 52 | / | / | / | /
CC1=NN(C(N)=S)C(=O)C1N=Nc1ccccc1O (centres undefined) | . | 15.3 | / | / | / | /
Cc1cccc2c1-c1sc(C(=O)NCCc3ccc(Cl)cc3)cc1CO2 | / | / | / | ? | . | ?
N/C(=N\OC(=O)Cc1ccccc1)c1ccncc1 | . | . | . | / | . | /
NC(=O)COc1ccccc1 | . | . | / | / | / | /
CN(C)CCCCOc1ccc(Br)cc1Cl | . | 14 | . | . | ? | .
COc1ccc(/C(N)=N/OC(=O)Cc2ccc(OC)c(OC)c2)cc1 | . | . | . | . | ? | .
NCCc1nnc(SCc2ccccc2)o1 | . | . | ? | / | . | /
O=C(c1cc2nc(-c3cccs3)cc(C(F)(F)Cl)n2n1)N1CCCc2ccccc21 | . | . | . | . | ? | .
COC(=O)c1ccc(Cn2c(O)c(N=NC(N)=S)c3ccccc32)o1 | . | . | / | / | / | /
O=C(N/N=C/c1c[nH]c2ccccc12)c1cc(-c2cccc3ccccc23)n[nH]1 | . | 19 | . | . | ? | ?
COc1ccc(NC(=O)c2ccccc2O)c(OC)c1 | 87.6 | 51.2 | . | / | . | /
Cc1cc(C(=O)Cn2nc(C(=O)O)c3ccccc3c2=O)c(C)n1-c1ccccc1 | 95 | 59 | ? | . | ? | .
CC(=O)Nc1cc2c3c(cccc3c1)-c1ccccc1-2 | / | / | . | . | . | .
COC(=O)c1ccc(NC(=O)CSc2nnc3c4ccccc4n(C(C)C)c3n2)cc1 | / | / | . | . | . | .
COc1ccc(C(=O)CC(=O)C(=O)Nc2ccc(C)c(C)c2)cc1 | 94 | 18 | . | . | ? | .
Brc1ccc(-c2csc(NC3=NCCCCC3)n2)cc1 | . | 24 | . | . | . | .
CCc1ccc(CNC(=O)c2c3c(nc4ccccc24)C(=O)N(C2CCCCC2)C3)cc1 | / | / | ? | . | / | .
SMILES | Shiga toxin inh | CHX counter | Lassa entry inh | VACV mCherry inh | MARV entry inh | Vaccinia Venus
CC1CN(Cc2cccn2-c2ncccn2)Cc2cc(Cl)ccc2O1 (centres undefined) | / | / | / | . | / | .
CCOC(=O)C1=C(Cc2ccc(OC)cc2)C(=O)c2ccccc2C1=O | . | 26.8 | ? | . | ? | .
CCOC(=O)C1=C(C)C(c2cccc(Oc3ccccc3)c2)NC(=S)N1 (centres undefined) | . | . | 8.9µM | . | ? | .
Cc1c(C(=O)N2CCCC(C)C2)sc2ncnc(NCCN3CCCCC3)c12 (centres undefined) | / | / | / | . | / | .
COc1ccc(C(=O)N=c2nc(-c3ccccc3)n(-c3ccccc3)s2)cc1 | / | / | / | . | / | .
c1ccc2c(c1)ccc1[nH]c3c(c12)CCCC3 | / | / | 0.631µM | ? | 0.501µM | .
Cc1nn(C(C)(C)C)c(OC(=O)c2ccc3c(c2)OCO3)c1Sc1ccccc1 | . | . | ? | ? | ? | ?
COc1ccc(N2CCN(C(=O)COCc3cc(-c4ccc5c(c4)OCO5)on3)CC2)cc1 | . | . | . | . | . | .
COc1ccc(OCC(O)CN2CCC(CN3C(=O)c4cccc5cccc(c45)C3=O)CC2)cc1 (centres undefined) | . | . | ? | ? | 4.5µM | .
CC(C)n1cnc2cc(NC(=O)c3ccco3)ccc21 | 75 | 28 | ? | . | . | .
Cc1ccc(NC(CC(=O)c2ccccc2)C(=O)O)cc1Cl (centres undefined) | 71 | 41 | / | ? | / | .
O=C(NN=Cc1c(O)ccc2ccccc12)c1ccncc1 | / | / | 3.2µM | 2.5µM | 3.2µM | ?
CCN(CC)c1ccc(/C=N/NC(=O)c2cc(C)nc3ccccc23)cc1 | . | . | ? | . | ? | .
COc1ccc(-c2oc3ncnc(N)c3c2-c2ccc(NC(=O)Nc3cc(C(F)(F)F)ccc3F)cc2)cc1 | / | / | 11µM | / | / | /
N/C(=N\OC(=O)CC1CCCCC1)c1cccnc1 | . | 27 | ? | . | . | .
O=S(=O)(/N=C(/NNS(=O)(=O)c1ccccc1)c1ccccc1)c1ccccc1 | . | . | / | / | / | /
O=C(Nc1ccc2c(c1)ncn2C1CCCCC1)c1ccco1 | 91 | 37 | . | . | . | .
O=C1C=CC2=C3c4cc(O)c(O)cc4C[C@]3(O)COC2=C1 | / | / | / | . | / | .
CC(C)[C@H](NC(=O)[C@@H]1CSC2c3ccccc3C(=O)N21)C(=O)NC1CCCC1 (some centres undefined) | . | . | / | / | / | /
CN(C)c1nc(NCc2ccccc2)nc(SCC(=O)Nc2ccc(Cl)c(Cl)c2)n1 | . | . | . | / | 11.6µM | /
CCCC1(C)C(C#N)C(=O)NC(=O)C1C#N (centres undefined) | / | / | . | . | ? | .
COc1ccc(-c2cc3ccc(O)cc3oc2=O)cc1 | 74.5 | 36.8 | / | / | / | /
O=C(OCc1ccccc1)/C(=C/c1cccc2ccccc12)NC(=O)c1ccccc1 | . | . | ? | . | . | .
COc1cc(/C=C(\C#N)c2nc3ccccc3n2C)cc(OC)c1O | . | . | . | ? | ? | .
CC(=O)Nc1nnc(CSCc2ccccc2F)s1 | . | 23 | . | . | ? | .
SMILES | Shiga toxin inh | CHX counter | Lassa entry inh | VACV mCherry inh | MARV entry inh | Vaccinia Venus
CC1CN(C(=O)Nc2ccc3c(c2)OCO3)CC(C)O1 (centres undefined) | 50.0 | 44.7 | . | / | . | /
CCN(CC)S(=O)(=O)c1cc(NC(=O)c2cccc(N3C(=O)CCC3=O)c2)ccc1Cl | / | / | . | . | . | .
CN(C(=O)C1CCOC1)c1nnc(-c2ccccn2)s1 (centres undefined) | 86 | 30 | ? | . | . | .
CCOC(=O)c1ccc2nc(C)c(C)nc2c1 | 61 | . | ? | .[7.34 µM] | . | .[7.34 µM]
O=C(c1ccncc1)N1CCc2ccccc2C1 | . | . | / | / | / | /
CCCOc1ccc(C(=O)NC(=S)Nc2nc(C)c(C(=O)N(C)C)s2)cc1 | . | . | . | / | . | /
O=C(Nc1ccc(Cl)cn1)C1CCN(c2ncnc3c2nc2n3CCCCC2)CC1 | . | . | . | . | 3.55µM | ?
O=C(Nc1cc(-c2ccccc2)nn1-c1ccccc1)c1ccccc1F | / | / | / | . | / | .
COc1ccc(OC)c(Nc2ncnc3sccc23)c1 | . | 15.0 | / | / | / | /
Cc1nonc1C(=O)N/N=C/c1cccc(O)c1 | 65.3 | 53.7 | . | . | . | .
